Structures can show the parent of a compound that is named as a salt.
What follows are compounds tested on Saccharomyces cerevisiae BY4741 SeMeCo community (assay: z-score of subpopulation abundance vs DMSO median, subpopulation auxotrophic for HLU; higher = larger share of this subpopulation than in DMSO controls). Conditions: 10 µM; 24 h; SM minimal medium; subpopulation (auxotrophy): HLU.
Description: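 Fluorescent four-plasmid SeMeCo (self-establishing metabolically cooperating S. cerevisiae BY4741 community; plasmids pH-mRuby2, pL-mWasabi, pU-eCFP, pM-TagRFP657) was grown 24 h in minimal SM medium with each Selleck FDA-approved drug at 10 µM in 384-well plates. Cells were fixed and imaged by high-content confocal microscopy. For each auxotrophic subpopulation (and the prototroph), a z-score gives the deviation from the DMSO vehicle-control population median.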

| Structure (SMILES) | z-score of subpopulation abundance |
| --- | --- |
| CCN(CC)CCOC(=O)C(O)(c1ccccc1)c1ccccc1 [Benactyzine hydrochloride] | 0.38 |
| CCCN1C[C@H](CSC)C[C@@H]2c3cccc4[nH]cc(c34)C[C@H]21 [Pergolide Mesylate] | -0.75 |
| CN(C)[C@@H]1C(=O)C(C(N)=O)=C(O)[C@@]2(O)C(=O)C3=C(O)c4c(O)cccc4[C@@](C)(O)[C@H]3[C@H](O)[C@@H]12 [Oxytetracycline Dihydrate] | 0.15 |
| CCCCCCCCCCCCCCCC[n+]1ccccc1 [Cetylpyridinium Chloride] | 9.76 |
| C[C@H]1O[C@H](O[C@H]2[C@H](O)[C@@H](O)[C@@H](O)[C@H](O)[C@@H]2O)[C@@H](N)C[C@@H]1NC(=N)C(=O)O [Kasugamycin hydrochloride] | 0.46 |
| O=c1cccc2n1C[C@@H]1CNC[C@H]2C1 [Cytisine] | -0.22 |
| CCN(C)C(=O)Oc1cccc([C@H](C)N(C)C)c1 [Rivastigmine] | -0.24 |
| Cc1cc(C(C#N)c2ccc(Cl)cc2)c(Cl)cc1NC(=O)c1cc(I)cc(I)c1O (centres undefined) [Closantel] | 0.79 |
| N#Cc1nn(-c2c(Cl)cc(C(F)(F)F)cc2Cl)c(N)c1[S+]([O-])C(F)(F)F (centres undefined) [Fipronil] | -1 |
| COc1cc2c(cc1OC)C1CC(=O)C(CC(C)C)CN1CC2 (centres undefined) [Tetrabenazine (Xenazine)] | -0.31 |
| C=CC[C@]1(O)CC[C@H]2[C@@H]3CCC4=CC(=O)CCC4=C3C=C[C@@]21C [Altrenogest] | 0.03 |
| O=C(O[C@H]1C[N+]2(CCCOc3ccccc3)CCC1CC2)C(O)(c1cccs1)c1cccs1 [Aclidinium Bromide] | -0.54 |
| Cn1cc(C2=C(c3cn(C4CCN(Cc5ccccn5)CC4)c4ccccc34)C(=O)NC2=O)c2ccccc21 | 0.26 |
| CN1[C@@H]2C[C@@H](OC(=O)[C@H](CO)c3ccccc3)C[C@H]1[C@@H]1O[C@@H]12 [Scopolamine HBr trihydrate] | -0.91 |
| COc1ccc2c3c([nH]c2c1)C(C)=NCC3 [Harmaline] | -4.09 |
| CC(C)(O)C(Cl)(Cl)Cl [Chlorobutanol] | 0.97 |
| CCC1=C[C@H]2CN3CCc4c([nH]c5ccccc45)[C@](C(=O)OC)(C2)[C@H]13 [Catharanthine] | -0.62 |

| Structure (SMILES) | z-score of subpopulation abundance |
| --- | --- |
| Nc1nc(N)nc(NC2CC2)n1 [Cyromazine] | 0.88 |
| C[C@@H]1O[C@@H](O[C@H]2C[C@@H](O)[C@]3(CO)[C@H]4[C@H](O)C[C@]5(C)[C@@H](C6=CC(=O)OC6)CC[C@]5(O)[C@@H]4CC[C@]3(O)C2)[C@H](O)[C@H](O)[C@H]1O [Ouabain] | -1.06 |
| O=[N+]([O-])C(Br)(CO)CO [Bronopol] | 0.49 |
| C[N+]1(C)[C@@H]2C[C@@H](OC(=O)[C@H](CO)c3ccccc3)C[C@H]1[C@@H]1O[C@@H]12 [Methscopolamine] | 0.5 |
| CCN(C)C(=O)Oc1cccc([C@H](C)N(C)C)c1 [Rivastigmine Tartrate] | -0.41 |
| COc1ccc(C(CN(C)C)C2(O)CCCCC2)cc1 (centres undefined) [Venlafaxine HCl] | -0.14 |
| CC[C@@]1(O)C(=O)OCc2c1cc1n(c2=O)Cc2cc3ccccc3nc2-1 [Camptothecin] | -0.42 |
| N[C@@H]1C[C@H]1c1ccccc1 [Tranylcypromine (2-PCPA) HCl] | 0.05 |
| Oc1cc(Cl)ccc1Oc1ccc(Cl)cc1Cl [Triclosan] | 2.87 |
| C=C(C)[C@H]1Cc2c(ccc3c2O[C@@H]2COc4cc(OC)c(OC)cc4[C@@H]2C3=O)O1 [Rotenone (Barbasco)] | 1.77 |
| C=C[C@H]1CN2CC[C@H]1C[C@H]2[C@H](O)c1ccnc2ccccc12 [Cinchonidine] | -0.48 |
| CN(C)C(=O)Oc1ccc[n+](C)c1 [Pyridostigmine Bromide] | -0.68 |
| C[CH2][Hg][S]c1ccccc1C(=O)[O-].[Na+] [Thimerosal] | 15.9 |
| Nc1ccncc1 [4-Aminopyridine] | 0.05 |
| CN1C(=O)COc2c(C(=O)NC3CN4CCC3CC4)cc(Cl)cc21 (centres undefined) [Azasetron HCl] | -0.64 |
| CC[C@H]1CN2CC[C@]3(C(=O)Nc4ccccc43)[C@@H]2C[C@@H]1/C(=C\OC)C(=O)OC [Rhynchophylline] | 0.21 |
| CC(=O)OCC1=C(C(=O)O)N2C(=O)C(N)C2SC1 (centres undefined) [7-Aminocephalosporanic acid] | -0.25 |

Reference: the supplement of paper PMC8975748
